Marburg entry inh – qHTS for inhibitors of binding or entry into cells for Marburg Virus; hit rate 1.8% among 300,000; AID 540276, 2011; Potency, µM (doses to about 37.8 µM), without a hit: top-dose activity change, negative = inhibition, usual class: inhibitors; Marburg virus pseudotyped entry inhibition, cell reporter; calls by dose curve; tested in HEK293 cells; also: potency is read from the fitted curve at half-maximal effect
VACV Venus inh – qHTS for Stage-Specific Inhibitors of Vaccinia Orthopoxvirus: Venus Reporter Primary qHTS | Vaccinia virus Venus reporter expression, fluorescence | Potency, µM (highest dose often 36.5 µM), without a hit: top-dose activity change, negative = inhibition, hits mostly inhibitors | hit rate 0.46% among 330,000; calls by dose curve; tested in A549 cells; also: potency is read from the fitted curve at half-maximal effect; nearly all actives have a fitted effect of over 30% in size
VACV mCherry inh – qHTS for Stage-Specific Inhibitors of Vaccinia Orthopoxvirus: mCherry Reporter Primary qHTS; Vaccinia virus mCherry reporter infection, fluorescence; Potency, µM (series often up to 36.5 µM), without a hit: top-dose activity change, negative = inhibition, most hits filed as inhibitors; hit rate 0.63% among 310,000; AID 720579, 2013; calls by dose curve; tested in A549 cells; also: potency is read from the fitted curve at half-maximal effect; nearly all actives have a fitted effect of over 35% in size
HCMV antiviral – qHTS Assay for inhibitors of the human cytomegalovirus (HCMV); hit rate 4.5% among 410,000; activity change, negative = inhibition, % at 57.5 µM; AID 1259415, 2018; HFF cells, HCMV-luciferase reporter, 72 h; stronger effect = lower value; in the data active = activity change below about -60%; inconclusive = no clear call, values can overlap the other calls; inactive = above about -39%
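Screen run at 2 compound doses on HFFs infected with reporter HCMV, MOI 1 PFU/cell. Luciferase activity from cell lysates at 72 h post infection gave inhibition relative to buffer-only and Salinomycin wells.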
FMDV antiviral – High Throughput Screening for Foot and Mouth Disease Virus Antivirals | FMDV antiviral cell-based qHTS | Potency, µM (highest dose often 57.9 µM), for inactives: at the top dose activity change, negative = inhibition, hits mostly inhibitors | hit rate 1.2% among 410,000 | AID 1159524, 2015; calls by dose curve; tested in HEK293T cells; also: read-out not given here; potency is read from the fitted curve at half-maximal effect; nearly all actives have a fitted effect of over 45% in size
LASV entry inh – qHTS for Inhibitors of binding or entry into cells for Lassa Virus; Lassa virus pseudotype entry inhibition, cell reporter; Potency, µM (doses to about 37.9 µM), without a hit: top-dose activity change, negative = inhibition, usual class: inhibitors; hit rate 1.2% among 300,000; calls by dose curve; tested in HEK293 cells; also: potency is read from the fitted curve at half-maximal effect; nearly all actives have a fitted effect of over 50% in size
An asterisk follows results filed as active; i = inactive; ? = inconclusive; / = no result shown; [ ] = remark or other dose. A selection: hits, their analogues and other compounds. The true share with any hit is near 6.5%. % is scaled to controls: 0 for no effect and ±100 for the full control effect.

SMILES	Marburg entry inh	VACV Venus inh	VACV mCherry inh	HCMV antiviral	FMDV antiviral	LASV entry inh
Cc1cc(Cl)n2nc(C)c(-c3ccc(Cl)cc3)c2n1	?	14.1µM*	?	-7.3	?	15.8µM*
O=C(/C=C/c1ccccc1)c1ccc(NC2=NCCCS2)cc1	?	-24.1%	-8.1%	9.8	-46.5%	-2.3%
O=C(CCCc1ccccc1)Nc1ccnn1C1CCN(Cc2ccccc2)CC1	/	/	/	0.0	29.0%	/
CC(NC(=O)C1CC12CCC2)c1ccccc1 (configuration not stated)	12.8%	-0.1%	i	-61.0*	9.3%	4.7%
NC(N)=N/N=C(\N=Nc1ccccc1)c1ccc(Cl)cc1	?	?	?	206.9	9.0%	15.8µM*
CC(=O)OC[C@H]1O[C@H](C#Cc2ccccc2)C=C[C@H]1O	-3.2%[14.2 µM]	/	/	/	/	/
Cc1cccc(C)c1OC[C@@H](N)C(C)C	-18.7%	/	/	/	/	/
Cn1c(C(=O)N2CCCC(C(=O)NCc3ccc4c(c3)OCO4)C2)cc2sccc21 (configuration not stated)	0.2%	-23.0%	-1.1%	-13.3	0.0%	/
COc1ccccc1N1CCN(c2ncnc3c2c(-c2ccccc2)cn3-c2cccc(C)c2)CC1	/	-5.1%	-10.0%	-8.5	-9.9%	-4.3%[46.1 µM]
C#CCNC(=O)c1cc2cccnc2nc1N	/	/	/	15.0	/	/
O=C(NC1CC2CCCC(C1)N2C(=O)Nc1ccc(Cl)c(C(F)(F)F)c1)C1CC1 (configuration not stated)	-5.4%	/	/	-6.0	?	4.6%
COc1ccc2c(c1)OC1(O)COc3cc(OC)c(OC)cc3C1=C2 (configuration not stated)	/	-15.0%	-2.5%	/	-13.1%	/
Cc1ccc(C(=O)/C=C/Nc2ccccn2)cc1	?	-13.3%	-5.6%	?	2.51µM*	0.631µM*
COC(=O)CCC(C)C1CCC2C3CC[C@H]4CC(O)CC[C@@]4(C)C3CC(O)[C@]12C (some centres not stated)	/	10µM*	?	/	-5.9%	/
CCOC(=S)SCC(=O)Nc1nc(-c2ccccc2)cs1	?	-27.6%	-18.6%	-72.8*	-14.6%	?
COc1ccc(CCC(=O)Nc2c(-c3ccc(N(C)C)cc3)[nH][nH]c2=O)cc1	/	-9.2%	25.9%	-68.0*	-9.3%	/
COC(=O)c1ccccc1NC(=S)N(Cc1ccc2c(c1)OCO2)Cc1cc2ccc(OC)cc2[nH]c1=O	?	-26.5%	-26.5%	-63.4*	-23.9%	?
CCc1ccc(NC(=O)CSC2=Nc3ccccc3C3=NC(CC(=O)NCc4ccc5c(c4)OCO5)C(=O)N23)cc1 (configuration not stated)	/	3.0%	-10.5%	50.6	27.2%	11.8%[46.1 µM]
COc1ccc2[nH]c(-c3ccccc3)cc2c1	8.91µM*	-10.1%	-17.4%	-36.1	19.1%	-26.6%
COc1cc2nc(N3CCN(C)CC3)nc(NC3CCN(Cc4ccccc4)CC3)c2cc1OC	/	-27.2%	-1.0%	/	/	/
O=C(O)Cc1c(C(=O)O)nnn1-c1ccc(Cl)cc1Cl	/	/	/	-65.5*	-1.9%	/
Cc1ccccc1CSc1ncc(CO)n1Cc1ccc(F)cc1	/	-0.2%	-16.0%	-2.8	-7.2%	-1.2%[46.1 µM]
CN1NC(=O)CC1c1ccccc1 (configuration not stated)	14.7%[46.1 µM]	3.9%	-18.9%	-2.6	-3.6%	-12.0%[46.1 µM]
CCOc1cc(NS(=O)(=O)c2ccc(OC)cc2)c(OCC)cc1NC(=O)c1ccco1	?	/	/	-96.7*	-7.2%	-12.7%
O=C(OCc1ccccc1Cl)c1ccc(-c2nnn(Cc3ccccc3)n2)cc1	-0.9%[46.1 µM]	-14.3%	-11.6%	-13.0	4.5%	1.4%[46.1 µM]
SMILES	Marburg entry inh	VACV Venus inh	VACV mCherry inh	HCMV antiviral	FMDV antiviral	LASV entry inh
Cc1nc(SCc2nc3ccccc3[nH]2)c2oc3ccc(Br)cc3c2n1	/	/	/	-15.9	35.5µM*	/
COC1=CC(=O)[C@]2(C=C1OC)OC[C@@H]1Oc3c(ccc4c3C=CC(C)(C)O4)C(=O)[C@@H]12	/	-25.5%	?	-93.0*	15.8µM*	/
COC(=O)C[C@H]1c2ccccc2[C@@H]2C(=C[C@@H](C)[C@H]3C(=O)N(c4ccccc4)C(=O)[C@H]32)N1C(=O)OC	10.2%[14.2 µM]	/	/	/	/	/
Cc1cn2c(=O)cc(COc3ccccc3NC(=O)c3ccccc3C)nc2s1	26.2%[46.1 µM]	1.5%	-7.4%	-10.6	-26.5%	13.6%[46.1 µM]
COc1ccc(NC(=O)Cn2c3ncccc3c(=O)n2-c2ccc(C)c(C)c2)c(OC)c1	/	-13.7%[7.34 µM]	-16.8%[7.34 µM]	-1.6	-9.4%	-15.1%[46.1 µM]
Cc1ccccc1Nc1nc(N)nc(COC(=O)CC2CC3CCC2C3)n1 (configuration not stated)	14.1µM*	-8.5%	i	-26.3	-10.8%	?
COc1cc2[nH]c(=O)n(Cc3ccc(C(=O)N4CCN(c5ccc(Cl)cc5)CC4)cc3)c(=O)c2cc1OC	?	?	?	-9.3	25.1µM*	-23.9%[46.1 µM]
C=C(CCN1C=C(C(C)=O)C(c2ccccc2)NC1=O)c1ccc(OC)cc1 (configuration not stated)	12.4%[14.2 µM]	/	/	/	/	/
C[C@@H]1CC[C@H]2C(=O)N(Cc3ccc(Cl)cc3)C[C@@H](O)CN2[C@@H]1c1ccc(Br)cc1	-14.8%[14.2 µM]	/	/	/	/	/
O=[N+]([O-])c1ccc2c(c1)oc1ccccc12	-16.5%	/	/	-93.3*	-13.1%	-5.3%
O=C(NC1CCCCCCC1)C1CCN(c2nc3ccccc3o2)CC1	?	/	/	-88.1*	14.1µM*	?
CCC1CSC(Nc2ccc(C(=O)/C=C/c3cccc(C)c3)cc2)=N1 (configuration not stated)	?	/	/	-63.2*	-24.4%	5.4%
Cc1cccc(C)c1NC(=O)C1(C)CCc2nc3ccccc3n21 (configuration not stated)	/	/	/	-13.2	/	/
COc1ccc(/C=N\NC(=O)COc2ccc(C(C)(C)C)cc2)cc1Cn1nc(C)cc1C	?	?	/	-9.8	?	2.24µM*
O=C(N/N=C/c1ccc(O)cc1O)/C(=C/c1ccccc1)CCO	?	?	11.2µM*	-18.4	26.1%	?
CCN(CC)C(=O)c1cccc(-c2csc(C(O)c3ccc(F)c(OC)c3)n2)c1 (configuration not stated)	/	?	-26.9%	-62.1*	?	/
Cc1cccc(C)c1NC(=O)c1oc2c(c1C)-c1nn(Cc3ccccc3)cc1CC2	/	?	?	-81.5*	?	-7.9%[46.1 µM]
Cc1ccc(C)c(Cn2c3ccccc3c3cnn(CC(=O)N4CCCCC4)c(=O)c32)c1	11.4%[46.1 µM]	-4.0%	-8.7%	-2.7	-6.5%	-14.0%[46.1 µM]
CCCOC(=O)c1cccc(Nc2nc(-c3cccnc3)nc3ccccc23)c1	10µM*	?	?	133.5	25.1µM*	?
CSc1nc(N)nc(SCC(=O)OC(C)C)c1C#N	13.1%	/	/	-108.1*	-18.8%	-2.8%
CCCS(=O)(=O)c1ncc(Cl)c(C(=O)Nc2c(C(=O)Nc3ccccc3)oc3ccccc23)n1	-15.2%[46.1 µM]	-11.4%	-13.3%	-31.2	?	?
